Several values for one entry are separate records, joined by “and”; a condition that tells them apart may be missing. Equal entries are not always repeated. This is part of a sample that, as a whole, favours compounds with a hit. Of some 83,000 tested, about 20% had one in any assay.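 Compound tested at a single concentration for 48 hours in 96-well plates; a percent growth value below 10 was scored as active.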 Activity calls are given as the source filed them.

Consider 10 molecules from PubChem BioAssay (NCI).

Test in all cases: NCI-60 one-dose screen, 48 h (100 = growth as untreated, 0 = no growth, -100 = all killed)
What all share (details): 10 µM unless noted

Assay [1] relates to NCI-H23 lung.
Assay [2] deals with NCI-H226 lung.
For assay [3], the system named is NCI-H322M lung.
The test system of assay [4] is HOP-62 NSCLC.
The subject of assay [5] is NCI-H460 lung.
The subject of assay [6] is A549/ATCC NSCLC.
The test system of assay [7] is 786-0 renal.
The subject of assay [8] is MALME-3M melanoma.
Assay [9] relates to MDA-MB-231 breast.
In assay [10] the test system is RXF 393 renal.
Assay [11] concerns SF-268 CNS.
The subject of assay [12] is SF-295 CNS.
The subject of assay [13] is SF-539 CNS.
Assay [14] has as its system UACC-257 melanoma.
Assay [15] concerns M14 melanoma.
The test system of assay [16] is HOP-92 NSCLC.
Assay [17] relates to NCI-H522 lung.
Assay [18] has as its system COLO 205 colon.
The subject of assay [19] is DU-145 prostate.
In assay [20] the test system is K-562 leukemia.

As for `CC(O)Cn1cnc2c1c(=O)n(C)c(=O)n2C` (stereo not given), the growth in [1] is 96.7% (inactive); in [2] it was 102% (inactive); in assay [3], 96.6% (inactive); in assay [4], 102% (inactive); in [5] it was 118% (inactive); in [6], 99.6% (inactive). In addition, the growth in assay [7] was 102% (inactive); in assay [8], 110% (inactive); in assay [9], 95.5% (inactive); in assay [10] it was 99.3% (inactive); in assay [11], 103% (inactive); in assay [12] it was 109% (inactive). The growth in [13] is 93.7% (inactive); in assay [14] it was 106% (inactive); in [15], 104% (inactive).
For `Nc1nc2ncc(CNc3ccc(C(=O)N[C@@H](CCc4nn[nH]n4)C(=O)O)cc3)nc2c(=O)[nH]1`, the growth is 95.7% (inactive) and 95.5% (inactive) in assay [1]; 98.7% (inactive) and 93.8% (inactive) in assay [2]; 103% (inactive) and 102% (inactive) in assay [3]; 100% (inactive) and 101% (inactive) in [5]; 93.4% (inactive) and 78.5% (inactive) in assay [16]; 101% (inactive) and 84.6% (inactive) in [17]. Also, the growth was 106% (inactive) and 95.3% (inactive) in assay [6]; 106% (inactive) and 109% (inactive) in [7]; 107% (inactive) and 110% (inactive) in assay [18]; 99.4% (inactive) and 110% (inactive) in assay [19]; 90.7% (inactive) in [20]; 96.9% (inactive) and 104% (inactive) in assay [8]. For the same molecule, the growth in [9] was 110% (inactive) and 99.7% (inactive); in assay [10], 104% (inactive) and 96.3% (inactive); in [11] it was 98% (inactive) and 99.5% (inactive); in assay [12], 98.6% (inactive) and 100% (inactive); in assay [13], 91% (inactive) and 110% (inactive); in assay [14], 106% (inactive) and 91.8% (inactive). Also, the growth in [15] is 88% (inactive) and 98.6% (inactive).
With `O=S1(=O)CC(Br)C(Br)C1` (stereo not given), the growth is 61.3% (inactive) and 97.8% (inactive) in assay [1]; 40.7% (inactive) and 113% (inactive) in assay [2]; 104% (inactive) and 108% (inactive) in assay [3]; 104% (inactive) and 116% (inactive) in [4]; 107% (inactive) and 97.5% (inactive) in [5]; 5.91% (active) and 37.5% (inactive) in assay [16]. Besides, the growth in assay [17] was -48.2% (active); in [7] it was 101% (inactive) and 82.1% (inactive); in assay [18] it was 41.1% (inactive) and 58.3% (inactive); in [19] it was 72.3% (inactive) and 129% (inactive); in assay [20], 47% (inactive) and 69.7% (inactive); in assay [8], 19.9% (inactive) and 53.1% (inactive). Besides, the growth in assay [9] is 88% (inactive) and 103% (inactive); in [10] it was 40.1% (inactive) and 67.5% (inactive); in [11] it was 109% (inactive) and 129% (inactive); in [12], 111% (inactive) and 99.8% (inactive); in assay [13] it was 97.6% (inactive) and 99.1% (inactive); in assay [14] it was 71.5% (inactive) and 64.7% (inactive). In addition, in assay [15], the growth was 73.2% (inactive) and 87.5% (inactive).
`Nc1ccccc1SC1CC(=O)N(c2cccc3ccccc23)C1=O` (stereo not given): the growth is 101% (inactive) in assay [1]; 83.6% (inactive) in assay [2]; 97% (inactive) in assay [3]; 90.5% (inactive) in [4]; 99.3% (inactive) in assay [5]; 101% (inactive) in assay [7]. Besides, the growth in assay [18] was 105% (inactive); in [19], 111% (inactive); in assay [20] it was 90.2% (inactive); in assay [8], 101% (inactive); in assay [9], 91.9% (inactive); in assay [10], 93% (inactive). In addition, the growth in assay [11] is 98.1% (inactive); in [12] it was 94.7% (inactive); in [13], 95.6% (inactive); in assay [15], 105% (inactive).
With `Nc1ccc2[nH]c(-c3ccccc3)cc(=O)c2c1`, the growth is 98.3% (inactive) in assay [1]; 101% (inactive) in assay [2]; 97.5% (inactive) in [3]; 96.8% (inactive) in assay [4]; 97.4% (inactive) in assay [5]; 71.3% (inactive) in assay [17]. Further, the growth was 102% (inactive) in assay [6]; 96.6% (inactive) in [7]; 101% (inactive) in [19]; 80.4% (inactive) in assay [8]; 100% (inactive) in [9]; 89.9% (inactive) in [10]. The growth in assay [11] is 90.7% (inactive); in assay [12], 93.5% (inactive); in assay [13], 88.5% (inactive); in assay [14], 79.8% (inactive); in assay [15], 70.6% (inactive).
As for `O=C1OC(Oc2ccc(Br)cc2)(c2ccccc2)c2ccccc21` (stereo not given), the growth in assay [1] is 91.1% (inactive) and 80.5% (inactive); in assay [2], 75.6% (inactive) and 83.7% (inactive); in assay [3], 99.3% (inactive) and 127% (inactive); in assay [5], 91.3% (inactive) and 87.8% (inactive); in assay [16] it was 95.7% (inactive) and 65.6% (inactive); in assay [17] it was 69% (inactive). The growth in assay [6] was 82.6% (inactive) and 88% (inactive); in [7], 101% (inactive) and 73.2% (inactive); in assay [18], 105% (inactive) and 111% (inactive); in assay [19], 97.1% (inactive) and 84.1% (inactive); in [20], 70.1% (inactive); in [8], 89.5% (inactive). Further, the growth in assay [9] was 86.4% (inactive) and 107% (inactive); in assay [10], 82.7% (inactive) and 82.3% (inactive); in [11], 91.7% (inactive) and 76% (inactive); in [12], 83.1% (inactive) and 82.3% (inactive); in assay [13], 104% (inactive) and 98.5% (inactive); in [14] it was 88.5% (inactive) and 90.9% (inactive). In assay [15], the growth is 96.4% (inactive) and 98.2% (inactive).
For the molecule `COc1c(/C(C)=N/N=c2sc(C(C)=O)nn2-c2ccc(Cl)cc2)c(Oc2ccccc2)c(OC)c2occc12`, the growth was 89.6% (inactive) and 98% (inactive) in assay [1]; 98.9% (inactive) and 97.4% (inactive) in assay [2]; 89.8% (inactive) and 100% (inactive) in assay [3]; 88.6% (inactive) and 98.3% (inactive) in assay [4]; 99.2% (inactive) and 103% (inactive) in assay [5]; 90.9% (inactive) and 93.5% (inactive) in [16]. For the same molecule, the growth was 91.5% (inactive) and 79.8% (inactive) in [17]; 102% (inactive) in assay [7]; 114% (inactive) and 111% (inactive) in [18]; 110% (inactive) and 109% (inactive) in assay [19]; 93.9% (inactive) and 101% (inactive) in assay [20]; 102% (inactive) and 101% (inactive) in [8]. Moreover, the growth in assay [9] was 107% (inactive) and 101% (inactive); in assay [10], 113% (inactive); in assay [11] it was 101% (inactive) and 87% (inactive); in assay [12], 95.8% (inactive) and 105% (inactive); in [13], 103% (inactive) and 93.7% (inactive); in [14], 106% (inactive) and 113% (inactive). For the same molecule, the growth in [15] is 113% (inactive) and 96.2% (inactive).
As for `Oc1ccc(/C=C/c2ccccc2)cc1`, the growth was 73.2% (inactive) and 76.4% (inactive) in assay [1]; 104% (inactive) and 103% (inactive) in assay [2]; 77.6% (inactive) and 83.4% (inactive) in assay [3]; 109% (inactive) and 87.9% (inactive) in assay [4]; 73.4% (inactive) and 61.5% (inactive) in assay [5]; 95.7% (inactive) in [16]. Moreover, the growth in assay [17] was 72.1% (inactive) and 29.2% (inactive); in [7], 32.8% (inactive) and 45.1% (inactive); in assay [18], 104% (inactive) and 132% (inactive); in assay [19] it was 50.9% (inactive) and 58.4% (inactive); in assay [20], 64.7% (inactive) and 58.4% (inactive); in [8], 97.9% (inactive) and 71.7% (inactive). The growth is 57.4% (inactive) and 47.1% (inactive) in assay [9]; 75.9% (inactive) and 91% (inactive) in [10]; 53.7% (inactive) and 62.5% (inactive) in assay [11]; 82.8% (inactive) and 81% (inactive) in [12]; 79.6% (inactive) and 68.7% (inactive) in assay [13]; 100% (inactive) and 87.9% (inactive) in assay [14]. Also, in [15], the growth was 68% (inactive) and 73.4% (inactive).
As to `Nc1ccc2ccc(N)cc2c1`, the growth was 69.7% (inactive) in assay [1]; 95.7% (inactive) in assay [2]; 69.1% (inactive) in assay [3]; 86% (inactive) in [4]; 91.7% (inactive) in [5]; 101% (inactive) in assay [16]. Moreover, the growth in assay [6] was 82.5% (inactive); in assay [7] it was 94.3% (inactive); in assay [18], 89.6% (inactive); in assay [19] it was 96.1% (inactive); in [20], 57.3% (inactive); in [8] it was 33.1% (inactive). Further, the growth in [9] was 62.1% (inactive); in assay [10], 88.1% (inactive); in assay [11], 84.3% (inactive); in assay [12], 72.1% (inactive); in assay [13], 107% (inactive); in assay [15], 84.1% (inactive).
For `NCCSC(C[N+](=O)[O-])c1ccccc1Cl` (stereo not given), the growth in assay [1] was 95.6% (inactive); in [2], 99.1% (inactive); in [3], 91.7% (inactive); in assay [4], 106% (inactive); in [5] it was 98.2% (inactive); in assay [16] it was 102% (inactive). Also, the growth is 66.6% (inactive) in [17]; 101% (inactive) in [7]; 99.2% (inactive) in [18]; 37.6% (inactive) in assay [19]; -48.3% (active) in assay [20]; 98.8% (inactive) in [8]. Besides, the growth in assay [9] is 115% (inactive); in [10] it was 11% (inactive); in [11] it was 84.8% (inactive); in [12], 101% (inactive); in assay [13], 94.6% (inactive); in assay [14] it was -3.93% (active). Besides, the growth in assay [15] is 74.4% (inactive).
